Measurements published in PubChem BioAssay (Tox21).
Where “and” joins values, the source holds several entries; their conditions need not be identical. Equal values may be shown once. Inconclusive results are not listed. Entries that show only a call come without a potency. More than one record can exist for a structure, and the calls need not agree. Calls of active or inactive are those of the source. Unless noted, calls come from the whole dose curve; as a rule, active = well fitted curve in the direction sought with a large enough effect in the repeat runs; inconclusive = weak or mixed curves; inactive = no such curve, though single readings can be large; an effect the other way counts as inactive or inconclusive.

What was measured:
[1] = qHTS assay to identify small molecule antagonists of the estrogen receptor alpha (ER-alpha) signaling pathway using the BG1 cell line in the presence of 0.1 nM 17-beta-estradiol - cell viability counter screen (AID 1259241); conditions: VM7Luc4E2 (BG1) viability, CellTiter-Fluor protease, 22 h, 0.1 nM estradiol agonist added; series mostly up to 92.4 µM; note: nearly all actives have a fitted effect of over 40% in size
Summary of the method: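 VM7Luc4E2 cells (endogenous ER-alpha, 4×ERE-luciferase), hormone-starved 5 days in charcoal-stripped FBS, were treated with compounds plus 0.1 nM 17beta-estradiol for 22 hr at 37C; viability read in same wells as CellTiter-Fluor live-cell protease fluorescence.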

[2] = biological target: Estrogen receptor (Homo sapiens) (UniProt P03372); test: qHTS assay to identify small molecule antagonists of the estrogen receptor alpha (ER-alpha) signaling pathway using the BG1 cell line in the presence of 0.1 nM 17-beta-estradiol (AID 1259244); conditions: VM7Luc4E2 (BG1) ERE-luciferase, antagonist mode, 0.1 nM E2, 22 h; series mostly up to 92.4 µM; note: nearly all actives have a fitted effect of over 50% in size; note: potency is the fitted concentration of half-maximal effect
Sequence of Estrogen receptor (Homo sapiens) (P03372 whole entry, looked up): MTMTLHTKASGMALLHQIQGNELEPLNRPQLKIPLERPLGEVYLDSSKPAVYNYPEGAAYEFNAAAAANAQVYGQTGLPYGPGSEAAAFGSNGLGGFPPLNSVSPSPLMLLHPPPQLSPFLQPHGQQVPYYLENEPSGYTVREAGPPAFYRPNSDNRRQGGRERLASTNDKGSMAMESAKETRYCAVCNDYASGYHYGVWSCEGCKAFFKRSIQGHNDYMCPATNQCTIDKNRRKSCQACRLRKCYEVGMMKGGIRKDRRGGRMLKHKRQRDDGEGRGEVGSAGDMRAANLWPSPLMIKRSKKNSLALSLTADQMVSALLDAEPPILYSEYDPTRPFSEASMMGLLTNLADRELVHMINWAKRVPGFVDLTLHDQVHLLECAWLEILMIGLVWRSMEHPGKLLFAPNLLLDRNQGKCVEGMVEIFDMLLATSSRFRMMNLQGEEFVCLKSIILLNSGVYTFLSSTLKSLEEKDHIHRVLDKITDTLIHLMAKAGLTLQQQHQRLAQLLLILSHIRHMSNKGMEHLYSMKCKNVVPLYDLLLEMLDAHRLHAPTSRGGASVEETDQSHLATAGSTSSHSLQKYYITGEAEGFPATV
Summary of the method: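 Estradiol at 0.1 nM (final) stimulates the endogenous ER-alpha of VM7Luc4E2 cells carrying an ERE-driven luciferase; compounds are co-incubated 22 h at 37C and luciferase output quantified by luminescence.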

[3] = qHTS assay to identify small molecule HDAC inhibitors (AID 1259364); conditions: HCT-116 HDAC-Glo I/II luminescence, 2 h; series mostly up to 92.4 µM; note: potency is the fitted concentration of half-maximal effect;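 note: wild-type HCT-116 cells with endogenous class I/II HDAC activity; nearly all actives have a fitted effect of over 45% in size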
Summary of the method: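 Read-out: luminescence of HDAC-Glo I/II reagent, 30 min RT, reflecting class I/II deacetylase activity in whole HCT-116 cells pre-exposed 2 h to DMSO-dissolved compounds.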

[4] = qHTS assay to identify small molecule HDAC inhibitors - cell viability counter screen (AID 1259365); conditions: HCT-116 viability, CellTiter-Glo ATP luminescence, 2 h; series mostly up to 92.4 µM; note: nearly all actives have a fitted effect of over 50% in size
Summary of the method: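 Wild-type HCT-116 cells were seeded at 1,500 per well, incubated overnight at 37 C, then exposed to compounds in DMSO for 2hr. Viability was read by CellTiter-Glo luminescence after 30min at room temperature.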

[5] = qHTS assay to identify small molecule agonists of the sonic hedgehog signaling (Shh) pathway - cell viability counter screen (AID 1259366); conditions: NIH/3T3 Gli1-Luc viability, CellTiter-Fluor, 24 h; series mostly up to 92.4 µM; note: nearly all actives have a fitted effect of over 50% in size; note: potency is the fitted concentration of half-maximal effect
Summary of the method: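 NIH/3T3-derived 3T3 Gli1-Luc cells (stable Gli1-responsive firefly luciferase reporter) were seeded, rested 4 hr at 37 C/5% CO2, then exposed to compounds in DMSO for 24 hr; viability was read by CellTiter-Fluor fluorescence in the same wells.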

[6] = qHTS assay to identify small molecule antagonists of the sonic hedgehog signaling (Shh) pathway - cell viability counter screen (AID 1259367); conditions: NIH/3T3 Gli1-Luc viability, CellTiter-Fluor, 24 h; series mostly up to 92.4 µM; note: nearly all actives have a fitted effect of over 55% in size; note: potency is the fitted concentration of half-maximal effect
Summary of the method: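 Seed 3T3 Gli1-Luc cells at 2,000 per well; incubate 4 hr; add compound in DMSO, then conditioned medium; incubate at 37C with 5% CO2; add CellTiter-Fluor after 23 hr; read fluorescence 1 hr later.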

[7] = qHTS assay to identify small molecule agonists of the sonic hedgehog signaling (Shh) pathway (AID 1259368; calls by dose curve; note: nearly all actives have a fitted effect of over 15% in size); conditions: NIH/3T3 Gli1-Luc reporter, luciferase, 24 h; series mostly up to 92.4 µM
Summary of the method: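 A Gli1 transcriptional response element controlled firefly luciferase in 3T3Gli1-Luc cells. Compounds and a positive control were added 4 hr after plating, and cells were incubated a further 24 hr at 37 C before luminescence detection.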

[8] = qHTS assay to identify small molecule antagonists of the androgen receptor (AR) signaling pathway using the MDA cell line in the presence of 0.5 nM R1881 - cell viability counter screen (AID 1259242); conditions: MDA-kb2 viability, CellTiter-Fluor protease fluorescence, 16 h; series mostly up to 92.4 µM; note: nearly all actives have a fitted effect of over 45% in size; note: potency is the fitted concentration of half-maximal effect
Summary of the method: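 Viability of MDA-kb2 cells was multiplexed with the luciferase AR readout; after 16 hr with compounds and R1881 at 0.5 nM final, CellTiter-Fluor fluorescence was recorded.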

[9] = qHTS assay to identify small molecule phospholipidosis (PLD) inducers (AID 1259344; active = well fitted curve in the direction sought with a large enough effect; an effect the other way counts as inactive or inconclusive); conditions: HepG2 phospholipidosis, LipidTOX Red imaging, 24 h; series mostly up to 38.3 µM
Summary of the method: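 Quantitative HTS in HepG2: compound plus LipidTOX Red dye for 24 h, paraformaldehyde fixation with Hoechst 33342, widefield high-content imaging; amiodarone as positive and DMSO as negative control.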

[10] = biological target: Androgen receptor (Homo sapiens) (UniProt P10275); test: qHTS assay to identify small molecule antagonists of the androgen receptor (AR) signaling pathway using the MDA cell line in the presence of 0.5 nM R1881 (AID 1259243); conditions: MDA-kb2 MMTV-luciferase, R1881 0.5 nM, 16 h; series mostly up to 92.4 µM; note: nearly all actives have a fitted effect of over 50% in size
Sequence of Androgen receptor (Homo sapiens) (P10275 whole entry, looked up): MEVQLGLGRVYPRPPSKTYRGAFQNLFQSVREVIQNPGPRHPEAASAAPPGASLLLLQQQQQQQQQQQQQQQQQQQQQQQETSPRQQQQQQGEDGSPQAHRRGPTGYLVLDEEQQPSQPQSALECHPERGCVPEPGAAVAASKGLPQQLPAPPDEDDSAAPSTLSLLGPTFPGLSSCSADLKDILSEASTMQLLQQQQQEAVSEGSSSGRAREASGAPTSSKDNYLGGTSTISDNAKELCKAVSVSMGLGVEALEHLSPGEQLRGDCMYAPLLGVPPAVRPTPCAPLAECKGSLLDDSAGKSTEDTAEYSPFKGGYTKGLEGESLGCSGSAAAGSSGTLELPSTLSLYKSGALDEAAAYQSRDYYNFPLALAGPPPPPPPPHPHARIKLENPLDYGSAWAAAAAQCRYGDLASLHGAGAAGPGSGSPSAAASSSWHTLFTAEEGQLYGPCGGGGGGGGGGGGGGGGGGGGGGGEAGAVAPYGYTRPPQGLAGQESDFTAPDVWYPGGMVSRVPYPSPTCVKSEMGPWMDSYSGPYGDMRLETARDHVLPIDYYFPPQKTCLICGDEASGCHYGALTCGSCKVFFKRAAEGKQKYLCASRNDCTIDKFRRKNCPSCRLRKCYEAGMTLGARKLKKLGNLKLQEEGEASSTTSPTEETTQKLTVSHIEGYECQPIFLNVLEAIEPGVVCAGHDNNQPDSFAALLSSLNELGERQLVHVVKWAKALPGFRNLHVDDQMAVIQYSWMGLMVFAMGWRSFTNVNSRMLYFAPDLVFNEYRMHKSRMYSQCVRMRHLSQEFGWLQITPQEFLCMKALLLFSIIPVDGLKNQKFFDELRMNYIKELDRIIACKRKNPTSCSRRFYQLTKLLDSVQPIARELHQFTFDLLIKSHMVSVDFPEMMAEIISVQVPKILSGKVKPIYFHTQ
Summary of the method: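 Reporter cells cultured without CO2 receive test chemicals, then 0.5 nM R1881 final; after 16 hr at 37C, ONE-Glo is added and light output recorded.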

O=C=NC1CCCCC1
Potency [1]: inactive | Potency [2]: inactive | Potency [3]: inactive | Potency [4]: inactive | Potency [5]: inactive | Potency [6]: inactive | Potency [7]: inactive

C=CCc1ccccc1O
Potency [1]: inactive | Potency [2]: inactive | Potency [3]: inactive | Potency [5]: inactive | Potency [7]: inactive

C[Si](Cn1cncn1)(c1ccc(F)cc1)c1ccc(F)cc1
Potency [1]: inactive | Potency [3]: inactive | Potency [4]: inactive | Potency [6]: inactive

C1CCNCC1
Potency [1]: inactive | Potency [2]: inactive | Potency [3]: inactive | Potency [4]: inactive | Potency [5]: inactive | Potency [6]: inactive | Potency [7]: inactive

NC(=O)CF
Potency [1]: inactive | Potency [2]: inactive | Potency [3]: inactive | Potency [4]: inactive | Potency [5]: inactive | Potency [6]: inactive | Potency [7]: inactive

CCCN(CCOc1c(Cl)cc(Cl)cc1Cl)C(=O)n1ccnc1
Potency [1]: inactive | Potency [3]: inactive | Potency [4]: inactive | Potency [5]: inactive | Potency [7]: inactive

CON(C)C(=O)Nc1ccc(Cl)cc1
Potency [1]: inactive | Potency [2]: inactive | Potency [3]: 27.3 µM (active) | Potency [4]: inactive | Potency [5]: inactive | Potency [7]: inactive

O=[N+]([O-])c1cc(Cl)c(Cl)cc1Cl
Potency [1]: inactive | Potency [2]: inactive | Potency [3]: inactive | Potency [4]: inactive | Potency [7]: inactive

CCC[N+](CCC)(CCC)CCC
Potency [1]: inactive | Potency [2]: inactive | Potency [3]: inactive | Potency [4]: inactive | Potency [5]: inactive | Potency [6]: inactive | Potency [7]: inactive

SCc1ccccc1
Potency [1]: inactive | Potency [2]: inactive | Potency [3]: inactive | Potency [4]: inactive | Potency [6]: inactive | Potency [7]: inactive

O=C(CCl)CCl
Potency [1]: inactive | Potency [2]: inactive | Potency [3]: inactive | Potency [4]: inactive | Potency [6]: inactive | Potency [7]: inactive

CN1C[C@H](C(=O)N[C@]2(C)O[C@@]3(O)[C@@H]4CCCN4C(=O)[C@H](Cc4ccccc4)N3C2=O)C=C2c3cccc4[nH]cc(c34)C[C@H]21
Potency [8]: inactive | Potency [2]: 27.4 µM (active) and inactive | outcome [9]: inactive | Potency [3]: inactive | Potency [4]: inactive | Potency [7]: inactive

CC(C)(C)NCC(O)c1cc(Cl)c(N)c(C(F)(F)F)c1 (stereo not given)
Potency [8]: inactive | Potency [10]: inactive | Potency [2]: inactive | outcome [9]: inactive | Potency [3]: inactive | Potency [4]: inactive | Potency [5]: 7.5 µM (active) | Potency [7]: inactive

O=C(N/N=C/c1ccc([N+](=O)[O-])o1)c1cc([N+](=O)[O-])cc([N+](=O)[O-])c1O
outcome [9]: inactive | Potency [3]: inactive | Potency [4]: inactive | Potency [5]: 10.6 µM (active) | Potency [6]: 10.6 µM (active) | Potency [7]: inactive

O=C(O)C(F)(F)C(F)(F)C(F)(F)C(F)(F)C(F)(F)C(F)(F)C(F)(F)C(F)(F)F
Potency [1]: inactive | Potency [2]: inactive | Potency [3]: inactive | Potency [5]: inactive | Potency [7]: inactive

CCCCC(CC)CO[N+](=O)[O-] (stereo not given)
Potency [1]: inactive | Potency [2]: inactive | Potency [3]: inactive | Potency [4]: inactive | Potency [6]: inactive | Potency [7]: inactive

OCCSSCCO
Potency [1]: inactive | Potency [2]: inactive | Potency [3]: inactive | Potency [4]: inactive | Potency [5]: inactive | Potency [6]: inactive | Potency [7]: inactive

O=C1c2ccccc2C(=O)N1SC(Cl)(Cl)Cl
Potency [1]: inactive | Potency [2]: 15.1 µM (active) and 21.7 µM (active) | Potency [3]: inactive | Potency [4]: inactive | Potency [6]: 9.55 µM (active) and 17.2 µM (active) | Potency [7]: inactive

Nc1cc(Cl)cc(C(=O)O)c1Cl
Potency [1]: inactive | Potency [3]: inactive | Potency [5]: inactive | Potency [6]: inactive | Potency [7]: inactive

Clc1ccccc1
Potency [1]: inactive | Potency [2]: inactive | Potency [3]: inactive | Potency [4]: inactive | Potency [6]: 26.9 µM (active) | Potency [7]: inactive

CCCCCCCCn1sccc1=O
Potency [2]: 30.7 µM (active) | Potency [3]: inactive | Potency [4]: inactive | Potency [5]: 4.34 µM (active) and 3.21 µM (active) | Potency [7]: inactive

COC1=CC(=O)O[C@@H](/C=C/c2ccc3c(c2)OCO3)C1
Potency [1]: inactive | Potency [3]: 23.3 µM (active) | Potency [5]: inactive | Potency [6]: inactive | Potency [7]: inactive

OC[P+](CO)(CO)CO
Potency [1]: inactive | Potency [3]: inactive | Potency [4]: inactive | Potency [5]: inactive | Potency [6]: inactive

C=CC(C)(CCC=C(C)C)OC(=O)c1ccccc1N (stereo not given)
Potency [1]: inactive | Potency [3]: inactive | Potency [4]: inactive | Potency [5]: inactive | Potency [6]: inactive | Potency [7]: inactive

CC(C)c1ccc(OP(=O)(Oc2ccc(C(C)C)cc2)Oc2ccc(C(C)C)cc2)cc1
Potency [1]: inactive | Potency [2]: inactive | Potency [3]: inactive | Potency [4]: inactive | Potency [5]: inactive | Potency [6]: inactive | Potency [7]: inactive

CCCBr
Potency [1]: inactive | Potency [2]: inactive | Potency [3]: inactive | Potency [4]: inactive | Potency [5]: inactive | Potency [6]: inactive | Potency [7]: inactive

Cc1nc2ccccc2c(=O)n1-c1ccccc1Cl
Potency [8]: inactive | Potency [2]: inactive | outcome [9]: inactive | Potency [3]: inactive | Potency [4]: inactive | Potency [5]: 10.6 µM (active) | Potency [7]: inactive

O=C([O-])c1ccccn1.O=C([O-])c1ccccn1.O=C([O-])c1ccccn1.[Cr+3]
Potency [1]: inactive | Potency [2]: inactive | Potency [3]: inactive | Potency [4]: inactive | Potency [5]: inactive | Potency [6]: inactive

O=C(O)C(F)(F)C(F)(F)C(F)(F)C(F)(F)C(F)(F)F
Potency [1]: inactive | Potency [2]: inactive | Potency [3]: inactive | Potency [4]: inactive | Potency [5]: inactive | Potency [7]: inactive

Cc1nc(N(C)C)nc(OC(=O)N(C)C)c1C
Potency [1]: inactive | Potency [2]: inactive | Potency [3]: inactive | Potency [4]: inactive | Potency [5]: inactive | Potency [6]: inactive | Potency [7]: inactive

CC(C)(C)N(NC(=O)c1ccc(Cl)cc1)C(=O)c1ccccc1
Potency [8]: inactive | Potency [10]: inactive | Potency [2]: inactive | Potency [3]: inactive | Potency [4]: inactive | Potency [5]: 2.71 µM (active) | Potency [6]: 3.83 µM (active) | Potency [7]: inactive

CCOc1cccc(C2(N3CCN(c4ccccc4)CC3)CCC(C)CC2)c1 (stereo not given)
Potency [1]: inactive | Potency [2]: inactive | Potency [3]: inactive | Potency [5]: inactive | Potency [7]: inactive

Cc1ccccc1
Potency [1]: inactive | Potency [3]: inactive | Potency [4]: inactive | Potency [5]: inactive | Potency [6]: inactive | Potency [7]: inactive

CCC1CCC(=O)O1 (stereo not given)
Potency [1]: inactive | Potency [3]: inactive | Potency [4]: inactive | Potency [5]: inactive | Potency [7]: inactive

O=[N+]([O-])/C=C/c1ccccc1
Potency [1]: inactive | Potency [3]: inactive | Potency [5]: 5.54 µM (active) and 10.9 µM (active) | Potency [6]: inactive | Potency [7]: inactive

COC(=O)C1(O)c2ccccc2-c2ccccc21
Potency [1]: inactive | Potency [2]: inactive | Potency [3]: inactive | Potency [4]: inactive | Potency [5]: inactive | Potency [6]: inactive | Potency [7]: inactive

CCCCNC(=O)OCC#CI
Potency [8]: 60.8 µM (active) | Potency [2]: 12.1 µM (active) and 48.6 µM (active) | Potency [3]: inactive | Potency [4]: inactive | Potency [5]: 60.8 µM (active) and 30.6 µM (active) | Potency [7]: inactive

CCOP(=O)(O)C(N)=O
Potency [1]: inactive | Potency [2]: inactive | Potency [3]: inactive | Potency [4]: inactive | Potency [6]: inactive | Potency [7]: inactive

OCC1CO1 (stereo not given)
Potency [1]: inactive | Potency [2]: inactive | Potency [3]: inactive | Potency [5]: inactive | Potency [6]: inactive | Potency [7]: inactive
